From the supplement of paper PMC11732987, “Enantioselective OTUD7B fragment discovery through chemoproteomics screening and high-throughput optimisation” (Communications Chemistry, 2025)

What was measured:
Test in all cases: log2 ratio of Biotin-Ahx-Ub-VS probe labelling (fragment/DMSO); higher = less target engagement (more negative = stronger competition), active = hit call of the paper (q ≤ 0.05, log2 ratio ≤ -1)
Conditions in all cases: compound concentration: 200 uM; treatment time: 3 h
USP34 = USP34 (UniProt Q70CQ2)
Sequence of USP34 (Q70CQ2 whole entry, the tested form may be a part): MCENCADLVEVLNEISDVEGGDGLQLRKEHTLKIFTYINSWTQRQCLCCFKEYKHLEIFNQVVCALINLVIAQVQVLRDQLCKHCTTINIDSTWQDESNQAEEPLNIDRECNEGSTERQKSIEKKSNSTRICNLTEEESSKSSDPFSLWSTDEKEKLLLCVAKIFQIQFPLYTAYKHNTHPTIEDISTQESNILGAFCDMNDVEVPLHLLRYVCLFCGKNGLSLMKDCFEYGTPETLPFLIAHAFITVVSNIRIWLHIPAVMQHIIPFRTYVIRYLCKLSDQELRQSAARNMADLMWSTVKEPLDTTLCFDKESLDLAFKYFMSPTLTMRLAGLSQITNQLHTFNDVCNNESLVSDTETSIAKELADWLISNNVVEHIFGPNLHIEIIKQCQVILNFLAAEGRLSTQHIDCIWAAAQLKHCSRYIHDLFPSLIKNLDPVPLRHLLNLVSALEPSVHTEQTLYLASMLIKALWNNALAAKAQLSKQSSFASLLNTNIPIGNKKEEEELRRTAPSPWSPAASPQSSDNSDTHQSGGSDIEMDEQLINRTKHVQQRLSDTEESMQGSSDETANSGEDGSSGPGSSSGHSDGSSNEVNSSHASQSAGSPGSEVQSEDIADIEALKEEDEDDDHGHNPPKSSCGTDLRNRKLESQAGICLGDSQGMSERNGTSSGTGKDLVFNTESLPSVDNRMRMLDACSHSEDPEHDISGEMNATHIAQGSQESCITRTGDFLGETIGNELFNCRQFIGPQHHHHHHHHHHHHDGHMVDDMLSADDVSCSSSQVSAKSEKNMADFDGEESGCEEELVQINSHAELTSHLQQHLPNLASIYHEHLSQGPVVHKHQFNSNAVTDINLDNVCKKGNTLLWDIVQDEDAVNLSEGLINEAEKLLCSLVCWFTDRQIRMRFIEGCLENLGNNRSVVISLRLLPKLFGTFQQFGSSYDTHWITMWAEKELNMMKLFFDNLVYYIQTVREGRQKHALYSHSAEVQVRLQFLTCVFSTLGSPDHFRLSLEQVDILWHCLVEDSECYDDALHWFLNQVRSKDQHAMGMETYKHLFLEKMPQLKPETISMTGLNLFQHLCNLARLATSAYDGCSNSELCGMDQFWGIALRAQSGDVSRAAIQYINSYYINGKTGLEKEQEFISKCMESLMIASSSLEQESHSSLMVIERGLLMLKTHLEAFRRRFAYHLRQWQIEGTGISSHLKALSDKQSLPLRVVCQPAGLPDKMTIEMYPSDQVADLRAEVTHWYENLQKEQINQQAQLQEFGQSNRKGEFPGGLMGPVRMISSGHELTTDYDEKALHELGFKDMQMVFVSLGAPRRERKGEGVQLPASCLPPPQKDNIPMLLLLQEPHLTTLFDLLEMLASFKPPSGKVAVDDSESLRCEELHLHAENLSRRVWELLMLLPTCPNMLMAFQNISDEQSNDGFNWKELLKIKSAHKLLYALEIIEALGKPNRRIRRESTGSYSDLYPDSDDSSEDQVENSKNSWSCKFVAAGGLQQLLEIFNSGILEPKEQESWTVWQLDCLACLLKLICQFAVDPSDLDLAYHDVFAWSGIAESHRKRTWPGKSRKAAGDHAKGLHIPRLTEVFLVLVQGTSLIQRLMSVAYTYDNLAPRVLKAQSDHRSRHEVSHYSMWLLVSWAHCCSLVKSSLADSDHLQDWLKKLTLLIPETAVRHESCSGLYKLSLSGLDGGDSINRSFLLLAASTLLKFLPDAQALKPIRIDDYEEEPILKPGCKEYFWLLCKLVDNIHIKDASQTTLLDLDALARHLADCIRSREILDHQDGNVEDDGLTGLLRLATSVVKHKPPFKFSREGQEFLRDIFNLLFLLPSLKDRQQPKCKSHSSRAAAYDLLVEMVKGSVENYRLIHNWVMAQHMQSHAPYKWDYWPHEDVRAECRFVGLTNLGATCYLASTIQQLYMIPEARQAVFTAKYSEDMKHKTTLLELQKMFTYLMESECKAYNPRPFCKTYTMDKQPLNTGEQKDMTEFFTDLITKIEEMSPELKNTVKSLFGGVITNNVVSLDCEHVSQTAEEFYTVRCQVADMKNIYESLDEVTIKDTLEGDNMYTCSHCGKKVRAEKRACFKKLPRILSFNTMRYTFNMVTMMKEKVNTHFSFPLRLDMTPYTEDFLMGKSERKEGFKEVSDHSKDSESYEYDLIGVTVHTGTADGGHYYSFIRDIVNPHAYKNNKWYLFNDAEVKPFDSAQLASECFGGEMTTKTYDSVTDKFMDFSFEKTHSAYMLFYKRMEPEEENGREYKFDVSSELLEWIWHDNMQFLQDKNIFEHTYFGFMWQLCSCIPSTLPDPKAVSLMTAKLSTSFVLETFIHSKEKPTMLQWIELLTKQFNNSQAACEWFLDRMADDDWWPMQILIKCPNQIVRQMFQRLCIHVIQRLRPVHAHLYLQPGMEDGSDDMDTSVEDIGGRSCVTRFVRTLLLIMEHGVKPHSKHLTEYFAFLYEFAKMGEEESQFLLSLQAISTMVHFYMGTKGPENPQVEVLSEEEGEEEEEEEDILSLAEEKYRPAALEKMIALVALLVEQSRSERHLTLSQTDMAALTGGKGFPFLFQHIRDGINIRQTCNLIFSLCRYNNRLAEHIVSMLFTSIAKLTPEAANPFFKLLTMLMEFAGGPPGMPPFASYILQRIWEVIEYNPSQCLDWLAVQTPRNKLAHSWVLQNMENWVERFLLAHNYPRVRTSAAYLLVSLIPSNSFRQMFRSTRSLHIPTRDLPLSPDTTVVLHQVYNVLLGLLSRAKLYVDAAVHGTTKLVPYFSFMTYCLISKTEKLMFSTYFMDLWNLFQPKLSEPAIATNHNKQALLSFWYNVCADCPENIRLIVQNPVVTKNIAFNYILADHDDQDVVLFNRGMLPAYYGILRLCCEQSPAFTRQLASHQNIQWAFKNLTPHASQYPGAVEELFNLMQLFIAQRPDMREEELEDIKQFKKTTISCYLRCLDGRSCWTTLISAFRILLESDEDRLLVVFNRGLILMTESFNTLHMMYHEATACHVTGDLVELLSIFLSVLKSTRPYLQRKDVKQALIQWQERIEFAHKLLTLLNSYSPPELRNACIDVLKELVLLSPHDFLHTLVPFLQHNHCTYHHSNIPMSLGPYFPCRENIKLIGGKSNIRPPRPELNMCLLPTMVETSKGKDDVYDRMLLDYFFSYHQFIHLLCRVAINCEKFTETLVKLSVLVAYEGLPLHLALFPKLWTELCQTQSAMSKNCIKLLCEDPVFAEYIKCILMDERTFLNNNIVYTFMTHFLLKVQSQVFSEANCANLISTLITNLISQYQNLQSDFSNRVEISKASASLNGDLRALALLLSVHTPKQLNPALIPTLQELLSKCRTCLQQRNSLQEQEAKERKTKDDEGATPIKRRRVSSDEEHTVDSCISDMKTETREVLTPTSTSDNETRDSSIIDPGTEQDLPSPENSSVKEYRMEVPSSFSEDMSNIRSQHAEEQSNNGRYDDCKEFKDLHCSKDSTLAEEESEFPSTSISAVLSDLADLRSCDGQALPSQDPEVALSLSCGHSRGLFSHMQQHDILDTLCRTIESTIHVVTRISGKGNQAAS
Outline: (§1)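 HEK293T lysate, 495 µg per sample in Tris/CHAPS/IGEPAL buffer with protease inhibitors, was treated in triplicate with fragment at 200 µM or vehicle for 3 h and then with Biotin-Ahx-Ub-VS at 0.5 µM final for 1 h. Labelled DUBs were NeutrAvidin-enriched, digested with LysC and trypsin, and run by diaPASEF LC-MS/MS. Spectronaut label-free quantities were global-median-normalised, and values are average log2 fragment/vehicle ratios by unpaired t-test on proteins with ≥2 unique peptides.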

USP36 = target: T1, USP36 (UniProt Q9P275)
T1 sequence (whole entry): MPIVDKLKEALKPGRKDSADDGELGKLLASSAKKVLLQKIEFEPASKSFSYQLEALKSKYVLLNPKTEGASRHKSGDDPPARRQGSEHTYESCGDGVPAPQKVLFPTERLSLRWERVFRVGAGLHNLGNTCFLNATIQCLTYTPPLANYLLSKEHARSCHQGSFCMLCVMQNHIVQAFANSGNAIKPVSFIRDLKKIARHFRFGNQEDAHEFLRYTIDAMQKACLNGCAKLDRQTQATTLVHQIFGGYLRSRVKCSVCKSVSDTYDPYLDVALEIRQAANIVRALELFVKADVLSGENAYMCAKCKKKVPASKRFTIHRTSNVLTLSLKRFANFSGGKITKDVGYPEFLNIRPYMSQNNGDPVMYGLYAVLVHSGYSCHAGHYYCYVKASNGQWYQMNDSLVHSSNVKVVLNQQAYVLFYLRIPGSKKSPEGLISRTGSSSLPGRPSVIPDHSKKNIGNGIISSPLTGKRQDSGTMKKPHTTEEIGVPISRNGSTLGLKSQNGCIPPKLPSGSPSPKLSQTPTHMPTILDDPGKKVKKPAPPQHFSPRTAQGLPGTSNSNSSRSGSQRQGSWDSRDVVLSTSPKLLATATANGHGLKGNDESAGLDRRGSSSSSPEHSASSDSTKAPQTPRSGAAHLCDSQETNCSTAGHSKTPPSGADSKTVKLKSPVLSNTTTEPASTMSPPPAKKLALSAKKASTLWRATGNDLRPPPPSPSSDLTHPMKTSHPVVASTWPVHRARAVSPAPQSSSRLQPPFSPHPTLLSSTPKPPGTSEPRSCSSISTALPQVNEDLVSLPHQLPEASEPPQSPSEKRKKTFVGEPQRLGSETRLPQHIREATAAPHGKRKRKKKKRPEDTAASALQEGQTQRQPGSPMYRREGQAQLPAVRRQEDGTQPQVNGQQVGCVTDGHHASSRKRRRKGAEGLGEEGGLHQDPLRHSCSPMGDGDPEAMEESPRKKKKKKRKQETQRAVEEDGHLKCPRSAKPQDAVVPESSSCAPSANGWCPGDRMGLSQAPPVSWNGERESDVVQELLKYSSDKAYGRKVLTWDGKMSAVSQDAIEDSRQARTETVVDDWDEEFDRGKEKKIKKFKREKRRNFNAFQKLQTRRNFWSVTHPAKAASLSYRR
Outline: as §1

USP38 = target: T2, USP38 (UniProt Q8NB14)
T2 sequence (whole entry): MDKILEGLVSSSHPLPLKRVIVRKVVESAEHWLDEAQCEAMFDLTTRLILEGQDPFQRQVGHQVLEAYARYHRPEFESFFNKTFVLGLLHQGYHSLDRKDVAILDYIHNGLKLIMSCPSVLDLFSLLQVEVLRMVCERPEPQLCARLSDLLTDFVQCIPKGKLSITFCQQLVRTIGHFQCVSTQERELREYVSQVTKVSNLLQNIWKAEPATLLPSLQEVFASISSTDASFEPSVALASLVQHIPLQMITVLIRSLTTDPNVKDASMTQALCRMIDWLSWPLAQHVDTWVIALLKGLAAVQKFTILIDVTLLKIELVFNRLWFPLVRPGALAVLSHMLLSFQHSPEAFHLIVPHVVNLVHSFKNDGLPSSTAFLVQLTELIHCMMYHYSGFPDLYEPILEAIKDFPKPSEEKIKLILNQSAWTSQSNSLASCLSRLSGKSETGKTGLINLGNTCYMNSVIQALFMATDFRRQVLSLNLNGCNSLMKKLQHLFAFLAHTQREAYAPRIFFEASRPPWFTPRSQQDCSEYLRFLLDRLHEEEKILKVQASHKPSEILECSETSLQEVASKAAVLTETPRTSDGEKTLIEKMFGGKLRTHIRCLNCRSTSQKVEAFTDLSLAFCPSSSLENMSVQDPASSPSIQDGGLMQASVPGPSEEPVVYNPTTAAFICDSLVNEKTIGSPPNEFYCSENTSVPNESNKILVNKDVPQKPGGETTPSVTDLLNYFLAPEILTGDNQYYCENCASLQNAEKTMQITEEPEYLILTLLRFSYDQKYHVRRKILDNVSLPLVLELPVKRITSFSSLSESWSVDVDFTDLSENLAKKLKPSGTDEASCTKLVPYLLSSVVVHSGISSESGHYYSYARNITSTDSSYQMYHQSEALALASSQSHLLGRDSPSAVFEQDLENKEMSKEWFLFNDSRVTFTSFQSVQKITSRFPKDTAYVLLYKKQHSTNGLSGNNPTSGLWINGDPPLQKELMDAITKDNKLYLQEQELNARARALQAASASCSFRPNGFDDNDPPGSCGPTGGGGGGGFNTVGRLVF
Outline: as §1

USP39 = target: T3, USP39 (UniProt Q53GS9)
T3 sequence (whole entry): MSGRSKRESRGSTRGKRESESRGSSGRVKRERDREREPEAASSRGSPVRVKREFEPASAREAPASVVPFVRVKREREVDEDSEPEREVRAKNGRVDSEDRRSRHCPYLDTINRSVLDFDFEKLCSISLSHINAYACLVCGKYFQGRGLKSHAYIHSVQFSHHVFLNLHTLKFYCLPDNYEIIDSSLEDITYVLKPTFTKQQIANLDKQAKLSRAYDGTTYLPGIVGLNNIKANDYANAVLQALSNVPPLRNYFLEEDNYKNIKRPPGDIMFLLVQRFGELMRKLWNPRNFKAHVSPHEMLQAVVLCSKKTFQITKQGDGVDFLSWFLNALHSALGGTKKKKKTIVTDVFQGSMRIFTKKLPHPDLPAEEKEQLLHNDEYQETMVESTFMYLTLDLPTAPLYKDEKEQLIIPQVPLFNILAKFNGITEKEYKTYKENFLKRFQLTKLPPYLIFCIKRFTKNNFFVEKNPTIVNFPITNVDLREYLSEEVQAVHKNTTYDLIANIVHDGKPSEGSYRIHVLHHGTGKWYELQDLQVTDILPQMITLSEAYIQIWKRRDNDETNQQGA
Outline: as §1

USP4 = target: T4, USP4 (UniProt Q13107)
T4 sequence (whole entry): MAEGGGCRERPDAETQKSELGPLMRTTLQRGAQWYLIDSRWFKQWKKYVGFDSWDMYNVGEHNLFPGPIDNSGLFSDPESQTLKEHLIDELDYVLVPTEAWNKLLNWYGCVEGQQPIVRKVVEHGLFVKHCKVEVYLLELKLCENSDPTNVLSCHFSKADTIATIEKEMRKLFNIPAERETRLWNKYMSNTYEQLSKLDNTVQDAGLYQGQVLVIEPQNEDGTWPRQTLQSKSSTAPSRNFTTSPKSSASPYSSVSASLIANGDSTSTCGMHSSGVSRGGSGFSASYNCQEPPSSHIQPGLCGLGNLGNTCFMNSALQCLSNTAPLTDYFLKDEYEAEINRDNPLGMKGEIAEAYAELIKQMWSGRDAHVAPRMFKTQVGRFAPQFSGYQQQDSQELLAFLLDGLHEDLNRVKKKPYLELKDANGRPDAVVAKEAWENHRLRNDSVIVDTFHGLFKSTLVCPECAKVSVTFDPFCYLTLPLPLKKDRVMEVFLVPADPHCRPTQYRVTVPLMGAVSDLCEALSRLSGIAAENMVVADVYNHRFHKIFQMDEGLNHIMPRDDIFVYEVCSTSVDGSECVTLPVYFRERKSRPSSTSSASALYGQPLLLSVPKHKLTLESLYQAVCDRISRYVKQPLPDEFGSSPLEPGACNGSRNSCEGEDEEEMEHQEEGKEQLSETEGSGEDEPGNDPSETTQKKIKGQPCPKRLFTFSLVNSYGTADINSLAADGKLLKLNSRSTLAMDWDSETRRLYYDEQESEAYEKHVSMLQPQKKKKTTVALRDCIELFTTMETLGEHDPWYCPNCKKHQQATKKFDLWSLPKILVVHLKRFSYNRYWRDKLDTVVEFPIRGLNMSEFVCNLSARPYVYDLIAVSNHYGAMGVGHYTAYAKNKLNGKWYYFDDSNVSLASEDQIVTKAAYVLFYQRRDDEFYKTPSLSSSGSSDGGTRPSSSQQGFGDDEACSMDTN
Outline: as §1

Measured: log2 ratio of Biotin-Ahx-Ub-VS probe labelling

O=C(CCl)N1CCC(c2noc3cc(F)ccc23)CC1
inactive: USP34 -0.276 | USP36 -0.165 | USP38 0.108 | USP39 0.43 | USP4 -0.235
